IL-1B inflam inh: inflammasome signaling inhibition, IL-1 beta readout | activity change, % at 57.5 µM | AID 743279 | actives 4.7% (n = 360,000) | THP-1 LPS/ATP IL-1B secretion, AlphaLISA, 16 h; active compounds read low; in the data active = activity change below about -50%; inconclusive = mostly about -30% to -49%; note: % is set by controls: 0 for no effect and ±100 for the full control effect
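THP-1 cells pretreated 1 hr with compounds (up to 57.5 uM final), then stimulated with LPS (250 ng/mL final) plus ATP (1.25 mM final); secreted IL-1B measured by AlphaLISA after 16 hr, decreased signal indicating inhibition.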
HepG2 tox: counter-screen for TGF-b inhibitors: cytotoxicity in HepG2 cells; HepG2 CAGA-GFP viability, ATP luminescence, 18 h; Potency, µM (top dose mostly 46.1 µM), for the others: at the highest dose activity change, negative = cytotoxicity, actives largely listed as cytotoxic; actives 0.76% (n = 410,000); AID 588856; note: potency is the fitted concentration of half-maximal effect
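HepG2 CAGA-GFP cells (1000/well, DMEM with 1% FBS) received compound, then TGF-beta at 500 pg/mL final, and were incubated 18 hours at 37 degrees C. Viability was read by CellTiter-Glo luminescence. Media-only wells were set as complete cell-killing and DMSO as no toxicity.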
DT40 TDP1 CPT: DT40-hTDP1 cell growth loss with CPT; chicken DT40 Tdp1-/-;hTDP1 cells + 20 nM CPT, ATP luminescence, 48 h; Potency, µM (series often up to 46.2 µM), inactives show at the top dose activity change, negative = growth inhibition, actives largely listed as inhibitors; actives 12% (n = 420,000); note: potency is the fitted concentration of half-maximal effect; % is set by controls: 0 for no effect and ±100 for the full control effect; nearly all actives have a fitted effect of over 55% in size
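Cell growth measured by CellTiter-Glo luminescence after a minimum 48 h, 37 C compound exposure with 20 nM CPT in Tdp1-knockout DT40 cells stably expressing hTDP1, seeded 400/well; qHTS titration format.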
DT40 TDP1 no CPT: qHTS for Inhibitors of human tyrosyl-DNA phosphodiesterase 1 (TDP1): qHTS in cells in absence of CPT. actives 15% (n = 420,000). DT40 Tdp1-/- hTDP1 cells, no CPT, ATP luminescence, 48 h. Potency, µM (highest dose often 46.2 µM), for the others: at the highest dose activity change, negative = growth inhibition, most hits filed as inhibitors; note: potency is the fitted concentration of half-maximal effect; % is set by controls: 0 for no effect and ±100 for the full control effect; nearly all actives have a fitted effect of over 55% in size
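Chicken DT40 Tdp1-/- cells complemented with human TDP1, screened without camptothecin (DMSO vehicle only), 400 cells/well. Compounds pin-transferred, cells incubated at 37 °C for at least 48 hr. Growth read as ATP-dependent luminescence (CellTiter-Glo, 30 min at RT).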
TDP1 inh: blocks human tyrosyl-DNA phosphodiesterase 1; recombinant TDP1, AlphaScreen DNA substrate cleavage; Potency, µM (top dose mostly 130 µM), inactives show at the top dose activity change, negative = inhibition, most hits filed as inhibitors; actives 0.28% (n = 350,000); AID 485290; note: potency is the fitted concentration of half-maximal effect; % is set by controls: 0 for no effect and ±100 for the full control effect; nearly all actives have a fitted effect of over 40% in size
Target sequence (Q9NUW8 whole entry, looked up): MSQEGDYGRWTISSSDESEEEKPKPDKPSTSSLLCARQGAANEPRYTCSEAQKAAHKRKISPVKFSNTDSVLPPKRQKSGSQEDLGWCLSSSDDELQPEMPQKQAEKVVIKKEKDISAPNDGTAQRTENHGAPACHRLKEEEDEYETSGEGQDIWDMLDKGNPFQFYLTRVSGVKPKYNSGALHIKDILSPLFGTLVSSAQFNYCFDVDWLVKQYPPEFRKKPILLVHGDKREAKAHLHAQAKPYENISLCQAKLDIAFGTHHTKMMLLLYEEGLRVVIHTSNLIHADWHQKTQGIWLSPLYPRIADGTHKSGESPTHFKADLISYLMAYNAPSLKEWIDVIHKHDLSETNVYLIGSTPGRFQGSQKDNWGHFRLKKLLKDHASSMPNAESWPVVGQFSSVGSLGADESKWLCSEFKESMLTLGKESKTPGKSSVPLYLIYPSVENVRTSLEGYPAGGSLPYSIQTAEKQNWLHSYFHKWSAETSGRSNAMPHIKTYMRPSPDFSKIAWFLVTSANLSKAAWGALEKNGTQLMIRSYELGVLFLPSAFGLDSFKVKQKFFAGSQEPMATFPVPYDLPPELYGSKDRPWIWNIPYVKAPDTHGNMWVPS
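Tdp1 1 nM final; 15 min RT w/ cpd; substrate 15 nM, 5 min; beads 10 ug/ml, 10 min; AlphaScreen read. Neg ctrl: no enzyme.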
TGFb inhibitor: blocks TGF-b signaling; actives 1.2% (n = 410,000); HepG2 CAGA-GFP TGF-b/SMAD3 reporter, GFP fluorescence, 18 h; TGF-beta stimulated, 500 pg/mL final; Potency, µM (highest dose often 46.1 µM), for inactives: at the highest dose activity, negative = inhibition, most hits filed as inhibitors; note: potency is the fitted concentration of half-maximal effect; % is set by controls: 0 for no effect and ±100 for the full control effect; nearly all actives have a fitted effect of over 65% in size
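Inhibition of TGF-beta-driven CAGA-GFP reporter expression in HEPG2 cells is measured by cellular GFP fluorescence after 18 h stimulation with 500 pg/mL recombinant TGF-beta in 1% FBS medium at 37 degrees C.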
The depositor's hits bear a star; i = inactive; ? = inconclusive; · = not tested or not shown; [ ] = dose if it differs, or a comment. Shown are actives, neighbours in structure and some others; about 18% of the full set was active somewhere. Unless noted, calls come from the whole dose curve; as a rule, active = well fitted curve in the direction sought with a large enough effect; inconclusive = small, poorly fitted or top-dose-only effect, or another doubt; inactive = no such curve, though single readings can be large; an effect the other way counts as inactive or inconclusive.

SMILES	IL-1B inflam inh	HepG2 tox	DT40 TDP1 CPT	DT40 TDP1 no CPT	TDP1 inh	TGFb inhibitor
COc1ccc(N(C(C)C(=O)Nc2ccc(S(=O)(=O)N3CCCCC3)cc2)S(C)(=O)=O)cc1 (centres undefined)	5	7%	?	29µM*	·	7%
Cc1cccc(S(=O)(=O)C(C#N)c2nc3ccccc3nc2N2CC(C)OC(C)C2)c1 (centres undefined)	42	-4%	26µM*	26µM*	1%	-1%
Cc1c(C(=O)Nc2nccs2)sc2nc(-c3cccs3)cc(C(F)(F)F)c12	68	-37%	18µM*	23µM*	6%	-1%
Cc1cccc(-c2nc3c(cnn3-c3ccccc3)c(=O)n2-c2ccc(Br)cc2)c1	·	-19%	?	18µM*	-1%[12.3 µM]	-19%
CC(C)Oc1ccc(C(=O)Nc2nonc2-c2ccc(OC(C)C)cc2)cc1	·	-12%	-6%	-12%	7%	0%
COc1cccc(OC)c1-c1cc(CCCc2cc(-c3c(OC)cccc3OC)nc3ccccc23)c2ccccc2n1	·	-107%	?	13µM*	·	?
CCOc1cccc(C(=O)Nc2cccc(-c3nnc(-c4ccccc4)o3)c2)c1	-73*	-1%	15µM*	18µM*	3%	-6%
CN(c1ccccc1)S(=O)(=O)c1cccc(C(=O)NCCc2ccc(O)c(O)c2)c1	14	-3%	8.2µM*	12µM*	-3%	-13%
CCOC(=O)c1cc(C)n(CCc2ccccc2)c1C	?	-16%	-16%	-24%	11%	2%
N#Cc1nc(N2CCOCC2)nc(N2CCOCC2)n1	-1	-14%	18µM*	26µM*	-7%	-49%
ICC[n+]1csc2ccccc21	·	-17%	?	?	·	17%
CCc1nc2c(OCc3ccccc3OC)cccn2c1N(C)C(=O)C(C)C	35	-1%	?	?	·	4%
C=CC[C@]12CC=CC(=O)[C@@]1(O)O[C@H](c1ccc(OC)c(OC)c1)[C@H]2C	-115*	-72%	10µM*	5.8µM*	·	?
CN(C)CCN1C(=O)C2C(C(=O)Nc3cc(Cl)cc(Cl)c3)C3C=CC2(O3)C1C(=O)NC1CCCCC1 (centres undefined)	-68*	6%	4%	-2%	-1%	8%
Cc1ccc(N=Cc2cc(Cc3ccccc3Cl)cc([N+](=O)[O-])c2O)c(O)c1	20	-25%	?	4%	11%	?
O=C1C=CN2CCCCC2CC1 (centres undefined)	66	-5%	10µM*	16µM*	4%	1%
CC(C)c1ccc(C2C3=C(COC3=O)Nc3cc4c(cc32)OCO4)cc1 (centres undefined)	14	-13%	0.65µM*	0.92µM*	3%	?
CC(=O)Nc1ccc(NC(=O)c2ccc(-n3c(C)ccc3C)cc2)cc1	-68*	17%	?	16µM*	-5%	0%
CCN1CCN(CC2COc3ccccc3O2)CC1 (centres undefined)	7	4%	2%	13%	·	2%
COc1ccccc1CNC(=O)CN(C)S(=O)(=O)c1ccc2c(c1)c(=O)n(C)c(=O)n2C	14	-2%	2%	18%	0%	-8%
O=C(O)c1cc(S(=O)(=O)N2CCCCC2)ccc1Cl	-3	-8%	-1%	4%	6%	18%
COc1ccc(-c2c(-c3ccsc3)oc(=O)c3cc(OC)c(OC)cc23)cc1	40	1%	?	?	0%	3%
CC(=O)c1cccc(NC(=O)C(Cc2ccccc2)NS(=O)(=O)c2ccc(Br)s2)c1 (centres undefined)	·	1%	-21%	-21%	-8%	-2%
COc1ccc(-c2ccc(=O)n(CC(=O)Nc3cc(OC)ccc3OC)n2)cc1	·	-1%	-4%	-18%	5%	-14%
Cc1nc2sccn2c1CN1CCC2(CC1)CC2C(=O)Nc1ccc2c(c1)OCO2 (centres undefined)	·	·	-2%[9.04 µM]	?	·	·
SMILES	IL-1B inflam inh	HepG2 tox	DT40 TDP1 CPT	DT40 TDP1 no CPT	TDP1 inh	TGFb inhibitor
CN(C)c1ccc(NC(=O)Nc2ccc3c(c2)c(=O)n(C)n3-c2ccccc2)cc1	-24	-12%	?	21µM*	·	12%
COc1cccc(/C=C/c2nc(C#N)c(N3CCCCC3)o2)c1	·	-28%	21µM*	23µM*	2%	-5%
O=C(NCCc1ccc(F)cc1)C(=O)NCC1CCCN1S(=O)(=O)c1ccccc1 (centres undefined)	-80*	-12%	10µM*	8.2µM*	·	-12%
CC(C)CNS(=O)(=O)c1cc(C(=O)N2CC(C)OC(C)C2)c(Cl)cc1Cl (centres undefined)	-1	-35%	?	23µM*	1%	1%
CCCCN(C(=O)C1CCCC1)c1c(N)n(Cc2ccccc2)c(=O)[nH]c1=O	-6	0%	4%	-6%	-18%	-5%
CCCc1ccc(S(=O)(=O)NCCc2ccncc2)cc1	-7	-25%	13µM*	?	7%	1%
Cc1ccc2nc(NC(=O)CSc3nc(=O)n(CCN(C)C)c4c3CCCC4)sc2c1	-3	-1%	-13%	?	6%	-11%
COc1ccc(-c2cnc3c(NC(C)=O)cc(-c4ccccc4OC)cn23)cc1OC	·	-12%	12µM*	-83%	·	9%
COc1ccc2oc(C(=O)N(Cc3ccco3)Cc3cccs3)c(C)c2c1	-9	15%	?	?	·	?
Cn1c(-c2ccc(Cl)cc2)cnc1NCc1cc2c(cc1[N+](=O)[O-])OCO2	-82*	-4%	?	?	5%	-6%
O=C(C1=C[C@@H](c2ccccc2)C[C@@H](OCc2ccc(CO)cc2)O1)N1CCCCCCC1	-11	-5%	?	?	3%	-16%
NNC(=O)c1cc(NS(=O)(=O)c2cccs2)cc(NS(=O)(=O)c2cccs2)c1	9	-6%	14%	5%	-12%	?
CCOc1ccccc1NC(=O)Cn1c(=O)n(-c2ccc(F)cc2)c(=O)c2sc3ccccc3c21	·	-4%	2%	?	1%	3%

Compound activity: PubChem, National Center for Advancing Translational Sciences (NCATS)
